Screens deposited in PubChem BioAssay by National Center for Advancing Translational Sciences (NCATS).
IP6K1 inh: Primary qHTS assay for small molecule inhibitors of Inositol hexaphosphate kinase 1 (IP6K1) | activity change, % (series mostly up to about 58 µM) | actives 0.81% (n = 140,000) | Inositol hexakisphosphate kinase 1 (Homo sapiens), Q92551 | IP6K1 kinase, ADP-Glo luminescence, 2 h; stronger effect = lower value | AID 1645851, 2021; in the data active means activity change below about -25%; further: on the % scale 0 is the no-effect control and ±100 the full control effect
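ADP-Glo luminescence measures ADP made by human IP6K1 during a 2 h RT reaction with ATP/IP6 (mix at 1.3 mM/130 uM); top library doses 57.5 and 19.1 uM final.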
KDM5B inh: Primary screen for KDM5B Histone Demethylases FDH-coupled qHTS; Lysine-specific demethylase 5B (Homo sapiens), Q9UGL1; Potency, µM (highest dose often 57.7 µM), usual class: inhibitors; AID 1347165, 2019; KDM5B demethylase, FDH-coupled NADH fluorescence (FDH is formaldehyde dehydrogenase); actives 2.6% (n = 220,000); active means well fitted inhibition curve with a large enough effect; inconclusive means small, poorly fitted or top-dose-only effect; inactive means no such curve, though single readings can be large or run the other way; further: potency means the concentration at half of the fitted maximal effect; 0% is about no effect; nearly all actives have a fitted effect of over 70% in size
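KDM5BΔAP (200 nM final) in 50 mM HEPES pH 7.5, 0.01% Tween-20 was preincubated 10 min at RT with compound over a concentration range. Substrate mix (H3K4me3 12.5 µM, α-KG 25 µM, Fe²⁺, ascorbate, NAD⁺, FDH) was added, and NADH fluorescence change over 30 min gave dose-response curves.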
* marks the source's active call; other numbers are inactive results; i = inactive; ? = inconclusive; . = not tested or not shown. Compounds with a hit are over-represented: about 2.8% of the library has one in this group of screens.

SMILES	IP6K1 inh	KDM5B inh
CN(C)C(=O)NC1CCN(Cc2cccc(-c3ccc(F)c(F)c3)c2)CC1	23	.
Cc1cc(C(=O)N2CCC(NC(=O)C3CCCCC3)CC2)c2ccccc2n1	.	i
Cc1ccc(C)c(NC(=O)C2CCN(c3cc(C(F)(F)F)ncn3)CC2)c1	8	?
O=[S+]([O-])(c1ccncc1)c1nnn2c1nc(N1CCC(F)CC1)c1ccccc12	9	i
Cc1ccc(-c2ncc(NC(=O)c3cccs3)cn2)cc1	-5	32µM*
O=C(C1CCCC1)N1CC2(CCN(CC3CCCCC3)C2)Cc2ccccc21 (configuration not stated)	-1	?
CCOc1nccn2c(-c3ccc(CN4CCN(C(C)=O)CC4)cc3)cnc12	-20	?
O=C(NCc1nnc2cc(-c3nc(C4CC4)no3)ccn12)c1ccc(F)cc1	-5	i
CC(C)CCC(=O)Nc1cccc(S(=O)(=O)NC(C)(C)C)c1	.	i
COCCCNC(=O)c1nc2sccn2c1-c1ccc(C(F)(F)F)cc1	22	.
COc1ccc(S(=O)(=O)NCc2nc3nc(C)cc(C)n3n2)cc1	6	i
Cc1ccccc1C(=O)N1CCC(N2CCCCCC2=O)CC1	9	20µM*
O=C(NCc1csc(-c2cnccn2)n1)[C@H]1CCC[C@H](O)C1	14	28µM*
O=C(Nc1ccccc1F)N1CCC(Oc2ccccc2-c2nc(C3CC3)no2)C1 (configuration not stated)	-10	.
Cc1ccc2[nH]c(=O)c(CCC(=O)N(C)Cc3cn(C)nc3C)cc2c1	34	32µM*
O=C(CNC(=O)c1cccc(-c2ccc(C(F)(F)F)cc2)c1)NCC(F)F	1	.
COc1ccc(C(=O)N2CCN(c3nnc4cccc(C)n34)CC2)cc1F	14	28µM*
COc1ccc(-c2cc(C(=O)NCCc3ccccc3F)c3cnn(C)c3n2)cc1	7	.
COc1ccc(-c2cn(C)c(=O)n3cc(COc4ccc(C(=O)O)cc4)nc23)c(C)c1	-15	i
Cc1nn(-c2ccccc2)c2c1C(C)N(C1CN(C(=O)C3CCCC3)C1)C2=O (configuration not stated)	6	.
Brc1ccc2[nH]c3c(c2c1)CCCC3	.	i
NC(=O)CCn1cc(CN(CCO)Cc2ccccc2F)c2ccccc21	4	i
COc1cccc(CNC(=O)C2CCCN2C(=O)c2cccc(-c3cccc(OC)c3)c2)c1 (configuration not stated)	0	.
O=C(O)Cn1ccc2cc(OCCc3cccc(-c4ccccc4F)c3)cnc21	-12	32µM*
O=C(c1cncc(Br)c1)N1CCCC(Cc2nc(C3CCOCC3)no2)C1 (configuration not stated)	2	32µM*
SMILES	IP6K1 inh	KDM5B inh
CC(=O)N1CC2(CCN(Cc3cc4ccccc4[nH]3)C2)Cc2ccccc21 (configuration not stated)	-16	?
CCn1c(CO)nnc1C1CC(NC(=O)c2oc3cc(OC)ccc3c2C)C1 (configuration not stated)	94	28µM*
CCCc1noc(-c2ccn3c(CNC(=O)c4cc5ccccc5[nH]4)nnc3c2)n1	8	i
O=C1CC(c2noc(-c3ccccc3F)n2)CN1C1CCCCC1 (configuration not stated)	4	i
COC(=O)[C@@H]1Cc2c([nH]c3ccccc23)[C@H]2C[C@@H](NCCN(C)C)C[C@@H](c3ccc(F)cc3)N21	3	25µM*
CC(=O)N1CCN(C(=O)CNC(=O)c2cccc(-c3ccsc3)c2)CC1	-4	.
COc1ccc(-c2noc([C@@H]3CCCN3C(=O)c3ccc(F)cc3)n2)cc1OC	0	i
CCc1nc2nccc(-c3ccc(Br)cc3)n2n1	12	16µM*
c1ccc(CCCNc2nccc(-c3ccccn3)n2)nc1	20	28µM*
CN(CC(=O)NC(C)(C)C)C(=O)CCl	.	i
COc1ccccc1-c1cc2c(nc1OC)nc(CC1CC1)n2C	13	40µM*
Cc1ccsc1CNCCCN(C)C	.	i
Cc1nn(CCC(=O)Nc2ccccc2Cl)c(=O)c(C#N)c1C	.	i
COc1ccc(OC)c([S+](=O)([O-])c2nnn3c2nc(NC2CCCC2)c2ccccc23)c1	3	?
CSc1ccccc1-c1nc(C2CCOC2)no1 (configuration not stated)	-2	28µM*
O=C(c1cccc(Cl)c1)N1CCN(C(=O)c2nnn3c2COC(c2ccc(Cl)cc2)C3)CC1 (configuration not stated)	-6	i
CN(c1ccccc1)c1ccc2c(n1)CN(Cc1ccc(F)cc1)C(=O)CO2	-8	32µM*
O=C(CNC(=O)c1ccc(-c2cnc3ccccc3c2)cc1)NCC1CCCCC1	5	.
O=C(NCc1ccc(Cl)cc1)c1ccc2nnc(CC3CC3)n2c1	-11	.
CCCc1noc(-c2ccn3c(CNC(=O)CCC4CCCC4)nnc3c2)n1	16	3.5µM*
Cc1ccc2c(C(=O)N3CCCCCC3)cc(NC(=O)C3CCC3)cc2n1	4	32µM*
COC[C@@H]1CN(Cc2cccc(C#N)c2)C[C@H]1c1ccccn1	8	i
COc1ncccc1-c1cc(-c2ccccc2)nc2c(C)noc12	4	?
Cc1cc(C)cc(NC(=O)CSc2nc3c(cnn3-c3ccc(F)cc3)c(=O)[nH]2)c1	-3	i
COc1cc2c(cc1OC)C(C[C@H]1CN(C(=O)c3ccc4c(c3)OCO4)CC[C@H]1CC(=O)O)=NCC2	8	32µM*
SMILES	IP6K1 inh	KDM5B inh
ClC(Cl)(Cl)C1=NC(C(Cl)(Cl)Cl)N=C(c2ccccc2)N1 (configuration not stated)	.	i
Cn1ncc2c(C(=O)NCc3cccc(F)c3)cc(-c3cccc(F)c3)nc21	5	.
O=C(NCc1nnc2cc(-c3nc(C4CC4)no3)ccn12)c1nccc2ccccc12	6	28µM*
NC(=O)C1Cc2ccccc2CN1 (configuration not stated)	.	i
N#CC1CCN(C(=O)c2nc(-c3cccc(C(F)(F)F)c3)c3cnccn23)CC1	1	25µM*
O=C(NCc1nnc2cc(-c3nc(C4CC4)no3)ccn12)C1(c2ccccc2)CC1	14	?
CCSc1ncc(CN2CCN(c3nc(C)cnc3C)CC2)cn1	0	?
COc1ccc(-c2ccccc2C(=O)NCCCOC(C)C)nn1	9	.
O=C(NCCc1ccc(F)cc1)C1CCCN(Cc2cccc(-c3cccs3)c2)C1 (configuration not stated)	0	.
